Data on four compounds can be found in ChEMBL document CHEMBL2218924, “A broad activity screen in support of a chemogenomic map for kinase signalling research and drug discovery” (Biochem J, 2013).

The target of assay [1] is T1, Serine/threonine-protein kinase 17A (Homo sapiens) (UniProt Q9UEE5).
T1 sequence (whole entry): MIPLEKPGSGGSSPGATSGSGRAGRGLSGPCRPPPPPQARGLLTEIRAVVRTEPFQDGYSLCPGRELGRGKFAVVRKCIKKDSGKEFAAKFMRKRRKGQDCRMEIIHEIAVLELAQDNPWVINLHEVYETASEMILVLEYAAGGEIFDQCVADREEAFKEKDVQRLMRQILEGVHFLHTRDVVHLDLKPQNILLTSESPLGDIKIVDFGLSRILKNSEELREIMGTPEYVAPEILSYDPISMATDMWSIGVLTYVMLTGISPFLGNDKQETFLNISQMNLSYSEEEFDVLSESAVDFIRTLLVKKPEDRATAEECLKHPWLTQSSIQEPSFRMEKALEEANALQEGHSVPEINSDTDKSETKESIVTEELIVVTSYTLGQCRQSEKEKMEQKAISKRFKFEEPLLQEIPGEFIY
Conditions: at 10 µM.

The target of assay [2] is Epidermal growth factor receptor (Homo sapiens) (UniProt P00533). Conditions: at 1 µM.
Assay [3] has the same target. Conditions: at 10 µM.
For assay [4], the target named is T2, Ephrin type-A receptor 1 (Homo sapiens) (UniProt P21709).
T2 sequence (whole entry): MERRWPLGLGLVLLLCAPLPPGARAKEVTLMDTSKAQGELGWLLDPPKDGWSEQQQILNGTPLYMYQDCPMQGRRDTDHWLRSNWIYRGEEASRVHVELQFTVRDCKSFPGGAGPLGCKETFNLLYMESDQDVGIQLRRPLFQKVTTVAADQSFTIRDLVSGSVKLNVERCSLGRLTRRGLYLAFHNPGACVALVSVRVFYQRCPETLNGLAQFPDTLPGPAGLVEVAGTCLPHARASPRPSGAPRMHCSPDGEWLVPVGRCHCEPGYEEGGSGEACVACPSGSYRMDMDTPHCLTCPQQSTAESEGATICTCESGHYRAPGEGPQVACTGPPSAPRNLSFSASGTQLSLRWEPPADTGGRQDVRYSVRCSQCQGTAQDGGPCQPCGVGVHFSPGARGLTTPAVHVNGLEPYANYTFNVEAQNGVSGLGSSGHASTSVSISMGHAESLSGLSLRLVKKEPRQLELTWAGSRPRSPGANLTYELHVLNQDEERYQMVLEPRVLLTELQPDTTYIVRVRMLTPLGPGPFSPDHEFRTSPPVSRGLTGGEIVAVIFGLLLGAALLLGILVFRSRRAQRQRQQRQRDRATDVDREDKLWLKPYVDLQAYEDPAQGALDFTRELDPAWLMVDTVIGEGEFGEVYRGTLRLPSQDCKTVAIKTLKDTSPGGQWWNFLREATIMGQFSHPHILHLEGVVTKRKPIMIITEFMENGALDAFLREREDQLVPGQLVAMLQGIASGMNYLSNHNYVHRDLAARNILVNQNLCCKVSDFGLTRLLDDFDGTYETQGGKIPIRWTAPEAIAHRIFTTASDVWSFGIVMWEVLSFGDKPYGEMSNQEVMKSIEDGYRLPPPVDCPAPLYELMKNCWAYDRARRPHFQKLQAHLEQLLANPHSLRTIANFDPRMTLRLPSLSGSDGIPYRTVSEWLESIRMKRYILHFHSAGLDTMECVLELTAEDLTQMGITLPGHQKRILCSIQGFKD
To be noted: at 1 µM.

The target in assay [5] is T2, Ephrin type-A receptor 1 (Homo sapiens). To be noted: at 10 µM.
Assay [6] has as its target Ephrin type-A receptor 2 (Homo sapiens) (UniProt P29317). To be noted: at 1 µM.
For assay [7] the target is unchanged. To be noted: at 10 µM.
The target in assay [8] is T3, Ephrin type-A receptor 3 (Homo sapiens) (UniProt P29320).
T3 sequence (whole entry): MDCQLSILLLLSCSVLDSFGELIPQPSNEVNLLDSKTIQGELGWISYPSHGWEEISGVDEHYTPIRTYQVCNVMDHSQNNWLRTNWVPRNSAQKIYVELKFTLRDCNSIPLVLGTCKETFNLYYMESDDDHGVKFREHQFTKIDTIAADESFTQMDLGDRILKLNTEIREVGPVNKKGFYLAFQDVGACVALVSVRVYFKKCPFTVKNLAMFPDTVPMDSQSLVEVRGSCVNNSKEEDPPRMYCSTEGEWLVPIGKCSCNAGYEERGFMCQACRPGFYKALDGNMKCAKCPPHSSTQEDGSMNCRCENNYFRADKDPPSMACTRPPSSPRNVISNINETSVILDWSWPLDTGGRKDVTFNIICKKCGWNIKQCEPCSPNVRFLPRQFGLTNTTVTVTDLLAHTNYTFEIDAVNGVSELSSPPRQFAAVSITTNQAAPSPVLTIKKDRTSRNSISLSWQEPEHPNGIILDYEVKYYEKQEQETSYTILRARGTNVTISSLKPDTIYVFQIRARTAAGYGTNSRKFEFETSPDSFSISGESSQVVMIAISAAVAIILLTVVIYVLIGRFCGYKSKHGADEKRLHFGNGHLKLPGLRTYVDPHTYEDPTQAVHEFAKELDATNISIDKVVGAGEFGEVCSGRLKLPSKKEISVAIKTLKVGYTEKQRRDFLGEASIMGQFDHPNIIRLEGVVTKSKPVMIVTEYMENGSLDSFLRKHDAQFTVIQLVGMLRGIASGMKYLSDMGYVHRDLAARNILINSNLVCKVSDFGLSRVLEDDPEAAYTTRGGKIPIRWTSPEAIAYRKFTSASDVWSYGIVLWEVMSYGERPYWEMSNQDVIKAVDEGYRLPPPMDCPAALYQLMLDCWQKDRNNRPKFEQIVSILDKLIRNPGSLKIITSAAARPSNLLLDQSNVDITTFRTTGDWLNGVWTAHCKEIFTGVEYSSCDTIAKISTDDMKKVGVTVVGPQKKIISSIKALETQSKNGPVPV
To be noted: at 1 µM.

Assay [9] deals with T3, Ephrin type-A receptor 3 (Homo sapiens). To be noted: at 10 µM.
For assay [10], the target named is Ephrin type-A receptor 4 (Homo sapiens) (UniProt P54764). Conditions: at 1 µM.
Assay [11] has the same target. Conditions: at 10 µM.
Assay [12] concerns the target Ephrin type-A receptor 5 (Homo sapiens) (UniProt P54756). Conditions: at 1 µM.
Assay [13] has the same target. To be noted: at 10 µM.
Assay [14] has as its target Ephrin type-A receptor 7 (Homo sapiens) (UniProt Q15375). To be noted: at 1 µM.
The target is the same in assay [15]. Conditions: at 10 µM.
For assay [16], the target named is T4, Ephrin type-A receptor 8 (Homo sapiens) (UniProt P29322).
T4 sequence (whole entry): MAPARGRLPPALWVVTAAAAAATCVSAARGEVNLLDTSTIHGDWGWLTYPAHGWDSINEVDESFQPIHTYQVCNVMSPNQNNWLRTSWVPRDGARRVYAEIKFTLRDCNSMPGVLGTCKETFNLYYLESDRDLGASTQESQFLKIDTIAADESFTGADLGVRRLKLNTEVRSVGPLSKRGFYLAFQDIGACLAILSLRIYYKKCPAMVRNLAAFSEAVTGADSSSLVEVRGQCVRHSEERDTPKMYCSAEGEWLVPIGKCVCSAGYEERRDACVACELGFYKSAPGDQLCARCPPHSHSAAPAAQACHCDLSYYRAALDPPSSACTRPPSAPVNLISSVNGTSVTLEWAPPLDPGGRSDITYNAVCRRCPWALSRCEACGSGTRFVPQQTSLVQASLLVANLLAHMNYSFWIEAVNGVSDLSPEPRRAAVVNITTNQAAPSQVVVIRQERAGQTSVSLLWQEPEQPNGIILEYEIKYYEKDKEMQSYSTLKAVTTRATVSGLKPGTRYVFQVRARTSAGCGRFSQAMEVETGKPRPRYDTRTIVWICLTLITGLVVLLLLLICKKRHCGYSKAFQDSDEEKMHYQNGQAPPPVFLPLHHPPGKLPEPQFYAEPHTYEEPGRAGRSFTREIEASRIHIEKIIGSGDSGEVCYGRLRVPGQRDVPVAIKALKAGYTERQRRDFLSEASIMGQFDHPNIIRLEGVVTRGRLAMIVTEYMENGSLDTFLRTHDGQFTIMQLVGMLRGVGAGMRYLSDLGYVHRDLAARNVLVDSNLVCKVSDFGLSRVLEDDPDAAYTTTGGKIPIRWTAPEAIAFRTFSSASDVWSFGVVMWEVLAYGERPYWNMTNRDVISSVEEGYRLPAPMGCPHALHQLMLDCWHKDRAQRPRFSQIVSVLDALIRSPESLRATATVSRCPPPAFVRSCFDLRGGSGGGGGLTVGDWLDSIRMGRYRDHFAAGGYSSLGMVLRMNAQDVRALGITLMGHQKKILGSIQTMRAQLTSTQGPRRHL
To be noted: at 1 µM.

The target in assay [17] is T4, Ephrin type-A receptor 8 (Homo sapiens). Conditions: at 10 µM.
In assay [18] the target is T5, Ephrin type-B receptor 1 (Homo sapiens) (UniProt P54762).
T5 sequence (whole entry): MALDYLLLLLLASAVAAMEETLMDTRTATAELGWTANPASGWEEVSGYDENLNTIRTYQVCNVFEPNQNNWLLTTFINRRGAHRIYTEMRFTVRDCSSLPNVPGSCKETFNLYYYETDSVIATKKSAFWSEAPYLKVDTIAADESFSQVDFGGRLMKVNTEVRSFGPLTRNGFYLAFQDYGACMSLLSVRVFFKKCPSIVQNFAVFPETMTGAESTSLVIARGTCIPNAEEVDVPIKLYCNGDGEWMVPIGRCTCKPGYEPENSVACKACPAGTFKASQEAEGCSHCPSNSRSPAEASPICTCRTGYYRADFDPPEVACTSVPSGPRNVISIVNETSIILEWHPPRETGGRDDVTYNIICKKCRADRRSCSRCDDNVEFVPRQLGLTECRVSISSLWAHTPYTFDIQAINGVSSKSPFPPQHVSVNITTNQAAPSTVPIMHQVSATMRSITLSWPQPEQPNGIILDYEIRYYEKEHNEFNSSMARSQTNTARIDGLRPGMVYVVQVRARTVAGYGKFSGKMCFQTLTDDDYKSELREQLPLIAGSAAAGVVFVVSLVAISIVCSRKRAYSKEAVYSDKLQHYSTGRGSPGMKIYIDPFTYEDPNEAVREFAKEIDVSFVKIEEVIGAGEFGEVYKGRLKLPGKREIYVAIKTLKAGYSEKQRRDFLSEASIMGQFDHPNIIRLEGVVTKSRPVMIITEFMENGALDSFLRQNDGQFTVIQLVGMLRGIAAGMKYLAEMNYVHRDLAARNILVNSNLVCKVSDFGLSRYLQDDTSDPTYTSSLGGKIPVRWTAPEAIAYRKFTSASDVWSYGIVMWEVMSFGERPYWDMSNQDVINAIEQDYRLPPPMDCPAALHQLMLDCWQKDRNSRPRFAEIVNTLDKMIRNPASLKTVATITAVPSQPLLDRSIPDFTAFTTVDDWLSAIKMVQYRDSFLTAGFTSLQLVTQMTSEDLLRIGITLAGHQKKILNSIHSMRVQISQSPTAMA
To be noted: at 1 µM.

The target of assay [19] is T6, Dual specificity tyrosine-phosphorylation-regulated kinase 2 (Homo sapiens) (UniProt Q92630).
T6 sequence (whole entry): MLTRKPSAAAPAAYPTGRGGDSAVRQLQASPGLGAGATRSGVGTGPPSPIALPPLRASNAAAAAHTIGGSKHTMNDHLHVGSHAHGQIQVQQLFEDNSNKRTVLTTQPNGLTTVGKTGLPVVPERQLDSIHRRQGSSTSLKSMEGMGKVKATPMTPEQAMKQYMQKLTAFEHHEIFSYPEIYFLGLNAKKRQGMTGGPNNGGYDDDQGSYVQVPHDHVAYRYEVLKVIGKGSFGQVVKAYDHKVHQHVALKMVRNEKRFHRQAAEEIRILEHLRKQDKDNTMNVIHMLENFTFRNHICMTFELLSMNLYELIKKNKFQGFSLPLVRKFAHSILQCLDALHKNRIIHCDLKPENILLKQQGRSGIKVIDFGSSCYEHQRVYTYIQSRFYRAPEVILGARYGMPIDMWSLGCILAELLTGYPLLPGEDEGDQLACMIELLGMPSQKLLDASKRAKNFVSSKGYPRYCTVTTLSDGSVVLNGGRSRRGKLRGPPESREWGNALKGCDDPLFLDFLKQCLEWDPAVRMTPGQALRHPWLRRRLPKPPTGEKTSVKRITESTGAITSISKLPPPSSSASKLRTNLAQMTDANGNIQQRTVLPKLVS
To be noted: at 1 µM.

Assay [20] deals with T6, Dual specificity tyrosine-phosphorylation-regulated kinase 2 (Homo sapiens). To be noted: at 10 µM.

Sequence of Ephrin type-A receptor 5 (Homo sapiens) (P54756 whole entry): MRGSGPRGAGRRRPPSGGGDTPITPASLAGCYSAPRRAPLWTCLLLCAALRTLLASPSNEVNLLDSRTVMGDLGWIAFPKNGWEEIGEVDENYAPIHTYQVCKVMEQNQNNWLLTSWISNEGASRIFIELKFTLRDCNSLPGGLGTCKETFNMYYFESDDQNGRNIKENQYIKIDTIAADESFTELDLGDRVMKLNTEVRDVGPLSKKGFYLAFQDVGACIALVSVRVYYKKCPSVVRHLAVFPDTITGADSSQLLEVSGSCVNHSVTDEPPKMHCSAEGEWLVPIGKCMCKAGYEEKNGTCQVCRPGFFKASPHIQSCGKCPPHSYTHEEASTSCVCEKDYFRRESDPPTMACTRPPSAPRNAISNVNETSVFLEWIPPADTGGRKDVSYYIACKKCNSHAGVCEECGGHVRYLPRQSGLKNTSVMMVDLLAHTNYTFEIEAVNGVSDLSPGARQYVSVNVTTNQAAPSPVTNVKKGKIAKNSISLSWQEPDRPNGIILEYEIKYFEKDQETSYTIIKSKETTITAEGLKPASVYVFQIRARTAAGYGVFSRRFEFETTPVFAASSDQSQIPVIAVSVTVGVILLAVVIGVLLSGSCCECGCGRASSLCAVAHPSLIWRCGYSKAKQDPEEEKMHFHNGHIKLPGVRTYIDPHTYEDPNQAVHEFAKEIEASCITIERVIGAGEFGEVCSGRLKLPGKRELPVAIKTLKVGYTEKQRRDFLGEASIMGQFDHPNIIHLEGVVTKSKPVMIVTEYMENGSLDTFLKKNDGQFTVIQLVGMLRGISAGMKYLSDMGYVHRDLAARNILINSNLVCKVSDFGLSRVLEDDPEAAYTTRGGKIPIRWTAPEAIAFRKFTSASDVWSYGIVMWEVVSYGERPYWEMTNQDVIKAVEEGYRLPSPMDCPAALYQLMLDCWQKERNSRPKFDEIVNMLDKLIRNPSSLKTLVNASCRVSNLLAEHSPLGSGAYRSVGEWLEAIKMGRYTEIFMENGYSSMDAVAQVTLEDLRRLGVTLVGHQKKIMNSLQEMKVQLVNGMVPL
Sequence of Ephrin type-A receptor 4 (Homo sapiens) (P54764 whole entry): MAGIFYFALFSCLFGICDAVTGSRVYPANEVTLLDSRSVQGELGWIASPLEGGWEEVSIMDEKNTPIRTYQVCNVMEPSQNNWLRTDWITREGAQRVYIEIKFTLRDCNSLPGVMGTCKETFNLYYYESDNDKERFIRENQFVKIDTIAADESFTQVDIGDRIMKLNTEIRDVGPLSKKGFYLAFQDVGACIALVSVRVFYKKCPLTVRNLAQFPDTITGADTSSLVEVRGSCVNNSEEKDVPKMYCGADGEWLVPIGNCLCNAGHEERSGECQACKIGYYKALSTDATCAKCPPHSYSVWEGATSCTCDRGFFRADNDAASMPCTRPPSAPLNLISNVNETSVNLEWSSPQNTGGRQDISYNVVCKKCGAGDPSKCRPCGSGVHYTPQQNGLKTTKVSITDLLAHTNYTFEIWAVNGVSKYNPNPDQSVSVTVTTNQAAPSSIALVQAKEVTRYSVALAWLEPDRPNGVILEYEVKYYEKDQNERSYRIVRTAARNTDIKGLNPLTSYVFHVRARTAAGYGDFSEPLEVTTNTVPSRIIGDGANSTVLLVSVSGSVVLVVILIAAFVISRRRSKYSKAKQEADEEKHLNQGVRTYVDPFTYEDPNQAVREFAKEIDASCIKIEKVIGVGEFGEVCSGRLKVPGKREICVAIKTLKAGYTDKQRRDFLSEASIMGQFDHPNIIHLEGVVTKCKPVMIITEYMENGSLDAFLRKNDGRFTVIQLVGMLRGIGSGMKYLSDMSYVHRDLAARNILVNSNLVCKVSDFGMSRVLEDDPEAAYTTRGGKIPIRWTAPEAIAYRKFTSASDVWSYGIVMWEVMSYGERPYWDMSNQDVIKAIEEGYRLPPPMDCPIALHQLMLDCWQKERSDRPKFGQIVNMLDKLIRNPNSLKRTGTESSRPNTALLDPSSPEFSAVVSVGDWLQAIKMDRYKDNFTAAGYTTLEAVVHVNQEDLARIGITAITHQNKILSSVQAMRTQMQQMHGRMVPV
Sequence of Ephrin type-A receptor 7 (Homo sapiens) (Q15375 28-998 limits assumed): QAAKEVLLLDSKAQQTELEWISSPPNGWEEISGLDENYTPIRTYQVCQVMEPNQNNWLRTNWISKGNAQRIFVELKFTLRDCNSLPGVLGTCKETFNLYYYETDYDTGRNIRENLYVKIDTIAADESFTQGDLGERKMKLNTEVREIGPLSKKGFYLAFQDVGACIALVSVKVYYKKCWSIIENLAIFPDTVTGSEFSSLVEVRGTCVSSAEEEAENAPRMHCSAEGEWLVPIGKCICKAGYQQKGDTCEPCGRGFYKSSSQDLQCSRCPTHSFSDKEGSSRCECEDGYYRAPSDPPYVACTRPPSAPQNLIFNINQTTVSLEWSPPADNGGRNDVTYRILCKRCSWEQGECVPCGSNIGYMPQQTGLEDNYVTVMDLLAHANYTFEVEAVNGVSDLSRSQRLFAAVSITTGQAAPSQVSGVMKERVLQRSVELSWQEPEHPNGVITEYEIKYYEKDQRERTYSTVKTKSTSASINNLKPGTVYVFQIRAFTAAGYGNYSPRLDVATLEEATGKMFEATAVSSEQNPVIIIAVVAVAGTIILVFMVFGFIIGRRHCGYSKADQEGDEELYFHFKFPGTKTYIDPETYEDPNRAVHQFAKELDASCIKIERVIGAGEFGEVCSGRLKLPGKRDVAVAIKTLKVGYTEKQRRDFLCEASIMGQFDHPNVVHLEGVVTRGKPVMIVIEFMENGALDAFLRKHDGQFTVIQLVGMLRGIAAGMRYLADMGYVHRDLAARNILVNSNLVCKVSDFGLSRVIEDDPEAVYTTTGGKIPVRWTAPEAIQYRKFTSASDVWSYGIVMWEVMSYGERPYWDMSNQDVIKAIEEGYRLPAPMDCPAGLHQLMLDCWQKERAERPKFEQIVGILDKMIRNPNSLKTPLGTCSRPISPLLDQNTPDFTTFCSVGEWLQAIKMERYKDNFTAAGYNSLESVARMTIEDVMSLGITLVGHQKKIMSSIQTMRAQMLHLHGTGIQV
Sequence of Ephrin type-A receptor 2 (Homo sapiens) (P29317 whole entry): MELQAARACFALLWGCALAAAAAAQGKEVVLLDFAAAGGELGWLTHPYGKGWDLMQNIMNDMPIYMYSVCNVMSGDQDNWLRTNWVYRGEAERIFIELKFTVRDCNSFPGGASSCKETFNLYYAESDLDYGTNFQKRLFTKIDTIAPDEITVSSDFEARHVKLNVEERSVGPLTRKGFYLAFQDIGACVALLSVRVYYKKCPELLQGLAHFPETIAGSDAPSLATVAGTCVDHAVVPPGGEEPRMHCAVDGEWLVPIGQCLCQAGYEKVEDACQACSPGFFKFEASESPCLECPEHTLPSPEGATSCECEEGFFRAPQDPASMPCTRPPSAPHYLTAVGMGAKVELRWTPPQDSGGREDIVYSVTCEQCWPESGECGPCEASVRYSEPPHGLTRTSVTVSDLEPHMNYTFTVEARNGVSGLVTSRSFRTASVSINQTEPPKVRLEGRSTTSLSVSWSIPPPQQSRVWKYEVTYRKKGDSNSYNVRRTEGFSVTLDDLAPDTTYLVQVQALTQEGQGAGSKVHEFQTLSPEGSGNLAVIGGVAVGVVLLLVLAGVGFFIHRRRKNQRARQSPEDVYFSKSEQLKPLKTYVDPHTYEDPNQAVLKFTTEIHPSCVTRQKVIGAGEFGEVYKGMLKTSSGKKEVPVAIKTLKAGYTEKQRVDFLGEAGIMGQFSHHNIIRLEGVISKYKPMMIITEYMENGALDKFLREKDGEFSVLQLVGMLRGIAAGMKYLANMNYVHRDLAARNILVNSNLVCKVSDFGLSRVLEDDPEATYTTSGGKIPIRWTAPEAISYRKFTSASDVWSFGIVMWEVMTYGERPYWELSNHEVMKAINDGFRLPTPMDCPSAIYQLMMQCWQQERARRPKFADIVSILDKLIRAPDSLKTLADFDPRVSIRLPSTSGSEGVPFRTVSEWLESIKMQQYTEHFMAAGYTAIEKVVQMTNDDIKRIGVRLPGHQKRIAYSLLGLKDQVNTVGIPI

For orientation: residual activity means the signal under treatment as a percentage of the control signal. As to `O=C1Nc2cc(Br)ccc2/C1=C1/Nc2ccccc2/C1=N\O`, the residual activity in [1] came out at 10%; in assay [2], 66%; in assay [3], 33%; in assay [4], 99%; in [5] it was 92%; in assay [6] it was 27%. Further, the residual activity worked out at 20% in assay [7]; 25% in assay [8]; 3% in assay [9]; 109% in assay [10]; 98% in [11]; 37% in [12]. For the same compound, the residual activity in assay [13] worked out at 42%; in assay [14], 68%; in [15] it was 20%; in [16], 69%; in assay [17], 82%; in assay [18], 34%.

`N#C/C(=C(\N)Sc1ccc(N)cc1)c1ccccc1C(F)(F)F`: the residual activity in assay [1] is 118%; in assay [19], 105%; in assay [20] it was 95%; in assay [4], 94%; in assay [5] it was 82%; in assay [6] it was 98%. In addition, the residual activity in assay [7] stood at 111%; in [8] it was 96%; in assay [9], 99%; in assay [10] it was 116%; in assay [11], 112%; in assay [12], 98%. Also, the residual activity amounted to 95% in assay [13]; 99% in assay [14]; 89% in assay [15]; 85% in assay [16]; 87% in assay [17]; 110% in assay [18].

As for `Nc1ccc2ncnc(NCCc3ccc(Oc4ccccc4)cc3)c2c1`, the residual activity is 48% in [1]; 103% in [19]; 92% in [20]; 107% in assay [4]; 87% in assay [5]; 98% in assay [6]. The residual activity in [7] was found to be 91%; in assay [8], 95%; in assay [9] it was 92%; in [10], 125%; in assay [11], 104%; in assay [12] it was 110%. For the same compound, the residual activity in assay [13] is 113%; in [14] it was 112%; in assay [15], 100%; in assay [16], 104%; in [17], 99%; in [18], 114%.

Consider `N#CC(C#N)=C(N)/C(C#N)=C/c1ccc(O)cc1`, for which the residual activity amounted to 85% in assay [19]; 93% in assay [20]; 125% in [12]; 96% in [13]; 91% in [14]; 81% in assay [15].
